# Screening results from PubChem.
# RORgamma inh: ROR gamma (mouse) transcription inhibition. Potency, µM (series often up to 53.6 µM), usual class: inhibitors. AID 2551. Drosophila S2 Gal4-RORgamma UAS-luciferase reporter, 20 h. 310,000 compounds, 5.4% hits. P51450; also: nearly all actives have a fitted effect of over 60% in size
# Target sequence (P51450 whole entry, looked up, the tested form may be a part): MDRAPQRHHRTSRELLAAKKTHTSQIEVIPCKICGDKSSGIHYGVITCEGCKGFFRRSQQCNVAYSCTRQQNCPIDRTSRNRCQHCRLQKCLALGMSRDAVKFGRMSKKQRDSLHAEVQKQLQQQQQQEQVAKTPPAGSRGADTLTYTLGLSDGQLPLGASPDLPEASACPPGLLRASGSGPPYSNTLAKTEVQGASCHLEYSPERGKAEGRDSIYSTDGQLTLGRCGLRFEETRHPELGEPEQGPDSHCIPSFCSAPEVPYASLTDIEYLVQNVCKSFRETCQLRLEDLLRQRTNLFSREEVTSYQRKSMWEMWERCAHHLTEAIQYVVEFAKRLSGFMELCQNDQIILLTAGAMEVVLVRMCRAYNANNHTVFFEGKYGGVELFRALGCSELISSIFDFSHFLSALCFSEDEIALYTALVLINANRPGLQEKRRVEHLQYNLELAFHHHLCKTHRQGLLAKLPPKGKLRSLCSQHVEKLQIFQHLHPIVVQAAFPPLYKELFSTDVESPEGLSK
#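 Luciferase reporter read in Schneider cells carrying Gal4-RORγ (mouse) and UAS-Photinus luciferase; cells given compound 1 h before 700 uM copper sulfate induction, then incubated 20 h at ambient temperature.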
# Gal4-VP16 FLuc: inhibits Gal4-VP16 luciferase reporter, ROR gamma counter-screen | Drosophila S2 Gal4-VP16 UAS-luciferase, luminescence, 20 h | Potency, µM (series often up to 53.6 µM), actives largely listed as inhibitors | 310,000 compounds, 3.5% hits;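 also: Gal4-VP16 expression switched on by copper sulfate through the metallothionein promoter; nearly all actives have a fitted effect of over 50% in size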
# NPSR antagonist: blocks cAMP signaling of the human neuropeptide S receptor. Potency, µM (doses to about 38.3 µM), most hits filed as inhibitors. CHO-NPSR cells, cAMP TR-FRET, antagonist mode. 220,000 compounds, 1% hits. Q6W5P4; also: nearly all actives have a fitted effect of over 50% in size
# B2AR arrestin: recruits beta-arrestin to the human beta2-adrenergic receptor; 330,000 compounds, 0.02% hits; P07550; beta-arrestin recruitment to beta2AR, cell-based reporter; Potency, µM (series often up to 46.1 µM), most hits filed as activators; also: nearly all actives have a fitted effect of over 65% in size
# Hits are given with their value; – = inactive; ? = inconclusive; · = no result shown; [ ] = remark or other dose. A selection: hits, their analogues and other compounds. The true share with any hit is near 5.7%. Calls follow the shape of the dose curve; as a rule, active = well fitted curve in the direction sought with a large enough effect; inconclusive = small, poorly fitted or top-dose-only effect, or another doubt; inactive = no such curve, though single readings can be large; an effect the other way counts as inactive or inconclusive.
SMILES,RORgamma inh,Gal4-VP16 FLuc,NPSR antagonist,B2AR arrestin
O=S(=O)(Nc1ncccn1)c1ccc(NC(=S)NCc2ccco2)cc1,–,–,–,–
O=C(OCn1ncc(Cl)c(Cl)c1=O)c1ccc(C(F)(F)F)cc1,?,7.1µM,–,–
CNc1nc(SC(C)C(=O)Nc2ccc(Cl)c(Cl)c2)nc(N2CCOCC2)n1 (stereo unspecified),–,–,–,–
Cc1ccc(/C=N/NC(=O)c2cccc([N+](=O)[O-])c2)o1,–[10 µM],?,–,–
COc1cccc(-c2cncnc2NCc2cccs2)c1,–,–,·,·
CC1CN(C(=S)SCC(=O)c2ccc(Cl)cc2)CC(C)O1 (stereo unspecified),–,?,–,–
Cc1cc(=O)cc2oc3cc(N)c(-c4c(C)cc(O)cc4O)c(C)c3nc1-2,–,–,·,·
CCCCn1c(N)c(N(CCC(C)C)C(=O)c2oc3ccc(OCC)cc3c2C)c(=O)[nH]c1=O,·,·,·,–
COc1ccccc1-c1cc(C(F)(F)F)nc(N2CCCCC2)n1,–,–,–,–
CCNCCCNCCCCNCCCNCC,–,–,·,·
O=C(Nc1c(Cl)ccc2nsnc12)c1ccco1,–,–[10 µM],–,–
COc1ccc(OC)c(C2C(C(N)=O)=C(C)Nc3nc(-c4cccc(Cl)c4)nn32)c1 (stereo unspecified),?,17.8µM,–,–
O=C1c2cccc3cc([N+](=O)[O-])cc(c23)C(=O)N1/N=C/c1ccc(O)cc1O,–,?,–,–
COc1ccc(NC(=O)/C(C#N)=C\c2ccc(-c3cccc(C(=O)O)c3C)o2)cc1,3.98µM,?,·,–
COc1ccc(/C=C2\SC(=S)N(CCC(=O)Nc3ccc(O)cc3)C2=O)cc1,–,–,·,–
COc1cc(OC)c2ccc(=O)oc2c1C(CC(=O)N1CCCC(C)C1)c1ccc2c(c1)OCO2 (stereo unspecified),–,–,–,–
COc1ccccc1/C=N/NC(=O)c1ccc(-c2ccccc2)cc1,11.2µM,?,–,–
CCOc1ccc2nc(SC3CC(=O)N(c4cccc(OC)c4)C3=O)sc2c1 (stereo unspecified),14µM,4µM,?,–
C=CCOc1c(Br)cc(/C=N/n2c(CC)n[nH]c2=S)cc1Br,7.9µM,7.9µM,–,–
O=C(Nc1ccccc1F)c1ccc([N+](=O)[O-])s1,13µM,–,–,–
CCOC(=O)C1(CC2CCCCO2)CCN(Cc2cc(F)ccc2-n2cccn2)CC1 (stereo unspecified),–,–,–,–
COc1ccc(/C=C/C(=O)c2ccc(NC(=O)c3cccs3)cc2)cc1OC,2.5µM,–,?,–
Cc1ccc(C(=O)N/N=C\C=C\c2ccccc2[N+](=O)[O-])cn1,–,?,–,–
Cc1ccnc(NC(=S)NC(=O)/C=C/c2ccccc2)c1,2.8µM,?,–,–
COc1cc(/C=N/NC(=O)c2c(-c3ccccc3)noc2C)ccc1O,–,–,–,·
SMILES,RORgamma inh,Gal4-VP16 FLuc,NPSR antagonist,B2AR arrestin
COc1cc([N+](=O)[O-])cc(/C=N/NC(=O)CSc2ccccn2)c1O,0.63µM,6.3µM,–,–
Cc1nc(N2CCOCC2)c2nc(-c3ccccc3)n(CCCN3CCCCC3C)c2n1 (stereo unspecified),–,–,·,·
Cn1c(NN)nc2ccccc2c1=O,?,–,–,–
O=C(NCCN1CCOCC1)C(=O)NCC1OCCN1S(=O)(=O)c1ccccc1 (stereo unspecified),–,–,·,–
CC(C)(C)c1ccc(-c2cc(-c3ccccc3O)[nH]n2)cc1,?,7.08µM,·,–
C(=N\Nc1nc2ccccc2s1)/c1ccccn1,0.1µM,–,?,–
CCN(CC)CCCNc1nc(-n2nc(C)cc2C)nc2sc3c(c12)CC(C)(C)OC3,13µM,?,–,–
CC(C)c1ccc(S(=O)(=O)/N=C2/C=CC(=O)c3ccccc32)cc1,?,18µM,–,–
COc1cc(OC)cc(C(=O)Oc2ccc(/C=N/Nc3nc4ccccc4s3)cc2OC)c1,10µM,–,–,–
CC(C)c1c(O)ccc2c1CCC1[C@@](C)(C=O)CCC[C@@]21C (stereo partly specified),–,?,·,·
CCOc1ccc(-c2cnc3n2CCCCC3)cc1,11µM,?,·,–
O=C(O)COc1nn(Cc2ccccc2)c2ccccc12,–,–,·,·
C/C(=N\NC(=O)Cc1ccc(Cl)cc1)c1ccc(F)cc1,?,–,·,–
O=C(Nc1cccc([N+](=O)[O-])c1)c1ccc2ccccc2c1O,–,2.8µM,–,–
CC(C)C(NC(=O)c1ccc2c(c1)OCCO2)c1nc2ccccc2[nH]1 (stereo unspecified),–,–,·,–
CC(C)c1ccc(N2C(=O)CC(NNC(=O)c3cccnc3)C2=O)cc1 (stereo unspecified),–,?,–,–
COc1ccccc1-c1cc(C(F)(F)F)nc(S(=O)(=O)CCCC(=O)N2CCCCC2C)n1 (stereo unspecified),11µM,16µM,?,–
CC(C)N1CCc2c(sc(NC(=O)c3ccc(S(=O)(=O)N4CCCCC4C)cc3)c2C(N)=O)C1 (stereo unspecified),?,14µM,·,–
O=C(c1ccc(Cl)cc1)N1CCN(c2ccnc3cc(Cl)ccc23)CC1,?,25.1µM,–,–
CCn1c(SCC#N)nc2c(c1=O)C1(CCCC1)Cc1ccccc1-2,–,–,?,–
COc1ccc(OCc2ccc(/C=N\NC(=O)c3sccc3C)o2)cc1,11µM,?,·,–
COc1ccc(OC)c(C2CC(=O)N3CN(c4ccccc4)CSC3=C2C#N)c1 (stereo unspecified),11.2µM,–,–,–
CCNC(=S)N/N=C/c1ccccc1[N+](=O)[O-],4.5µM,?,–,–
COc1cc(C(=O)Oc2ccccc2/C=N/NC(=O)c2ccc(Cl)cc2Cl)cc(OC)c1OC,7.08µM,11.2µM,–,–
C[C@@H](c1ccccc1)N1C(=O)[C@H]2[C@H]3[C@H](O)[C@H](O)C/C(=N/OCc4ccccc4)[C@H]3CC[C@@H]2C1=O,–[10 µM],–[10 µM],·,·
SMILES,RORgamma inh,Gal4-VP16 FLuc,NPSR antagonist,B2AR arrestin
O=C1C(Cc2ccccc2)S/C(=N/N=C/c2ccco2)N1c1ccccc1 (stereo unspecified),–,–,–,–
C/C(=N\Nc1cc(N2CCOCC2)nc(C)n1)c1cccc([N+](=O)[O-])c1,–,–,–,–
CC1CCN(S(=O)(=O)c2ccc(NC(=S)NC(=O)c3ccc(Cl)cc3)cc2)CC1,2µM,4µM,–,–
Cc1ccc(C(=O)NC(=S)NCC(=O)c2ccccc2)cc1,?,?,–,–
CCN1CCN(c2ccc(Nc3ccnc4ccccc34)cc2)CC1,·,·,·,–
COCCCN1CN(Cc2ccco2)CNC1=S,–,–,–,–
CC(=O)OC1C(N2CCCCC2)c2c(ccc(/C=C/C(=O)N3CCCCC3)c2O)OC1(C)C (stereo unspecified),?,1.3µM,–,–
COc1cc(CO)ccc1OCC(=O)N1CCc2ccccc21,2.5µM,?,·,–
Cc1ccc(N2C(=O)C3C4C=CC(CNC(=S)N5CCN(c6ccccc6)CC5)(O4)C3C2=O)cc1 (stereo unspecified),10µM,?,–,–
[O-]/C(=C(\C(=S)Nc1ccc(Cl)cc1)[n+]1ccccc1)c1ccc(OC(F)F)cc1,5µM,–,–,–
Cc1cc2n(n1)SC(Nc1cccc3ccccc13)N2 (stereo unspecified),2µM,4.47µM,–,–
Cc1ccc(CC2S/C(=N/N=C/c3ccco3)NC2=O)cc1 (stereo unspecified),1.4µM,11µM,–,–
COc1cc(SC)ccc1C(=O)Nc1ccc(C)cc1,?,20µM,–,–
CC1CCCCN1S(=O)(=O)c1ccc(C(=O)Nc2nnc(-c3ccccn3)o2)cc1 (stereo unspecified),2µM,5µM,–,–
CCNc1ncc2nc(-c3ccc(Cl)cc3)c(=O)n(CCC#N)c2n1,–,–,·,·
